Measurements reported in PubChem BioAssay (EPA / NIEHS).
Records with an inconclusive call do not appear. Active and inactive are the calls of the source. The calls were made as follows, unless noted: active = hit-call score of the fitted dose curve at least 0.9, where 1 is the maximum; inactive = score below 0.9.

How the values were obtained:
[1] = molecular target: Myc proto-oncogene protein (Homo sapiens) (UniProt P01106); test: ATG_Myc_CIS: Attagene CIS-FACTORIAL HepG2 Assay for human Myelocytomatosis (Myc) Proto-Oncogene Transcription Factor (AID 2282990); settings: HepG2, Attagene cis-reporter transcription factor activity; actives raise or lower the signal
In short: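 Multiplexed cis-reporter transcription in HepG2 cells after 24 h chemical treatment. Reporter mRNA measured by RT-PCR and capillary electrophoresis fluorescence; activity fitted bidirectionally against DMSO control.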

[2] = ATG_NF_kB_CIS: Attagene CIS-FACTORIAL HepG2 Assay for human Nuclear Factor Kappa B (NF-kB) (AID 2282991); settings: HepG2 Attagene cis-factorial NF-kB reporter mRNA; actives raise or lower the signal
In short: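 Endogenous transcription factor activity in HepG2 was captured via cis-regulated reporter constructs; after 24 h dosing, reporter mRNA was reverse-transcribed, amplified, fluorescently labelled and sized by capillary electrophoresis, with activity fitted bidirectionally relative to DMSO.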

[3] = ATG_Oct_MLP_CIS: Attagene CIS-FACTORIAL HepG2 Assay for human Octamer-Binding Transcription Factor (Oct) (AID 2282993); settings: HepG2 Attagene cis-factorial Oct reporter, mRNA; actives raise or lower the signal
In short: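 Readout is reporter transcript level from RT-PCR with fluorescent primer extension and capillary electrophoresis, fitted in both directions against DMSO. Transfected HepG2 reporter units report endogenous factor activity after 24 h dosing.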

[4] = molecular target: Cellular tumor antigen p53 (Homo sapiens) (UniProt P04637); test: ATG_p53_CIS: Attagene CIS-FACTORIAL HepG2 Assay for human p53 Transcription Factor (AID 2282994); settings: HepG2 p53 cis-element reporter, Attagene mRNA; actives raise or lower the signal
In short: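 Endogenous p53 activity read in transiently transfected HepG2 from a cis-element-driven reporter transcript after 24 h exposure. RNA reverse-transcribed, PCR-amplified, fluorescently labelled and sized by capillary electrophoresis; gain or loss fitted against DMSO baseline.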

[5] = BSK_3C_uPAR: BioMAP Diversity Plus: 3C Assay for Urokinase-type plasminogen activator receptor (uPAR) Biomarker Activity (AID 2282998); settings: BioMAP 3C HUVEC, uPAR biomarker ELISA; actives raise or lower the signal
In short: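 Cell-surface uPAR on HUVEC (3C system) read by ELISA at 24 h post-treatment, with DMSO as baseline and fitting in both directions. Parallel cultures stained with SRB to flag overt cytotoxicity.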

[6] = BSK_3C_VCAM1: BioMAP Diversity Plus: 3C Assay for Vascular cell adhesion molecule 1 (VCAM1) Biomarker Activity (AID 2282999); settings: BioMAP 3C HUVEC, VCAM1 ELISA, cytokine-stimulated; actives raise or lower the signal
In short: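 Vascular primary endothelium (human umbilical vein) was exposed to chemicals and assayed 24 h later. VCAM-1 levels came from ELISA, with DMSO serving as baseline for bidirectional fitting.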

[7] = BSK_4H_Eotaxin3: BioMAP Diversity Plus: 4H Assay for Eotaxin 3 Biomarker Activity (AID 2283000); settings: primary human endothelial cells (HUVEC); actives raise or lower the signal
In short: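 Eotaxin-3 (CCL26) levels were measured by ELISA in HUVEC primary cultures 24 h post-dosing. Gain or loss of signal was fitted in both directions, with DMSO serving as baseline and negative control.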

[8] = molecular target: human Peroxisome Proliferator-activated Receptor alpha (PPARa), PPARA (gene 5465) (UniProt Q07869); test: ATG_PPARa_TRANS: Attagene TRANS-FACTORIAL HepG2 Assay for human Peroxisome Proliferator-activated Receptor alpha (PPARa) (AID 2283001; active = hit-call score of the fitted dose curve at least 0.9, where 1 is the maximum)
In short: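 Exposure: 24 h, transiently transfected HepG2 cells. Endpoint: GAL4-UAS reporter mRNA, RT-PCR with capillary electrophoresis fluorescence. Baseline: DMSO; increases fitted.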

[9] = molecular target: human Peroxisome Proliferator-activated Receptor delta (PPARd), PPARD (gene 5467) (UniProt Q03181); test: ATG_PPARd_TRANS: Attagene TRANS-FACTORIAL HepG2 Assay for human Peroxisome Proliferator-activated Receptor delta (PPARd) (AID 2283002; active = hit-call score of the fitted dose curve at least 0.9, where 1 is the maximum)
In short: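 Multiplexed trans-activation format: HepG2 liver cells expressing exogenous NR-Gal4 chimeras and GAL4-UAS reporters were exposed for 24 h. Reporter mRNA was detected by RT-PCR with capillary electrophoresis fluorescence; activity fitted as gain of signal relative to DMSO.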

[10] = read-out: Intercellular Adhesion Molecule 1 (ICAM1), ICAM1 (gene 3383); test: BSK_3C_ICAM1: BioMAP Diversity Plus: 3C Assay for Intercellular Adhesion Molecule 1 (ICAM1) Biomarker Activity (AID 2283003); settings: primary human endothelial cells (HUVEC); actives raise or lower the signal
In short: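 ELISA read-out of ICAM-1; HUVEC (primary human), 3C system, 24 h post-dosing; bidirectional fit vs DMSO baseline.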

[11] = molecular target: human Retinoic Acid Receptor beta (RARb), RARB (gene 5915) (UniProt P10826); test: ATG_RARb_TRANS: Attagene TRANS-FACTORIAL HepG2 Assay for human Retinoic Acid Receptor beta (AID 2283004; active = hit-call score of the fitted dose curve at least 0.9, where 1 is the maximum)
In short: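 HepG2 cells were transiently transfected with GAL4-UAS reporter units that report activity of exogenous chimeric NR-Gal4 proteins, then exposed to compound for 24 h. Reporter mRNA was quantified by RT-PCR with capillary electrophoresis fluorescence, as gain of signal over DMSO.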

[12] = molecular target: Retinoic acid receptor alpha (Homo sapiens) (UniProt P10276); test: ATG_RARa_TRANS: Attagene TRANS-FACTORIAL HepG2 Assay for human Retinoic Acid Receptor alpha (RARa) (AID 2283005; active = hit-call score of the fitted dose curve at least 0.9, where 1 is the maximum)
In short: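 HepG2 cells transiently transfected with multiple reporter units expressing chimeric RARα-GAL4 fusion, with GAL4-UAS-driven reporters. After 24 h compound exposure, reporter mRNA induction quantified by RT-PCR and capillary electrophoresis with fluorescent labeling; gain-of-signal fitted relative to DMSO control.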

[13] = BSK_3C_Proliferation: Cell Proliferation Assessment in the BioMAP Diversity Plus: 3C Assay (AID 2283006); settings: primary human endothelial cells (HUVEC);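 as to AC50: potency may reflect either rise or fall in cell number versus DMSO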
In short: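 HUVEC, sub-confluent; 48 h chemical exposure; 10% TCA fix, 0.1% SRB stain, A560 total protein. Gain or loss of signal fitted both directions vs DMSO control.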

[14] = molecular target: Nuclear receptor subfamily 1 group I member 2 (Homo sapiens) (UniProt O75469); test: ATG_PXR_TRANS: Attagene TRANS-FACTORIAL HepG2 Assay for human Pregnane X Receptor (PXR) (AID 2283008; active = hit-call score of the fitted dose curve at least 0.9, where 1 is the maximum)
In short: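 Transactivation by exogenous PXR–GAL4 fusion measured as reporter transcript induction after 24 h compound treatment of transfected human HepG2 cells. Read-out via RT-PCR and capillary electrophoresis of labelled fragments, fitted upward relative to DMSO.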

[15] = molecular target: human Retinoic Acid Receptor gamma (RARg), RARG (gene 5916) (UniProt P13631); test: ATG_RARg_TRANS: Attagene TRANS-FACTORIAL HepG2 Assay for human Retinoic Acid Receptor gamma (RARg) (AID 2283009; active = hit-call score of the fitted dose curve at least 0.9, where 1 is the maximum)
In short: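 Readout: reporter transcript levels via RT-PCR, 6-FAM primer-extension labelling, HpaI digestion and capillary electrophoresis. Cells: HepG2 carrying transfected RARg-GAL4 chimera plus UAS reporter set. Dosing 24 h; DMSO negative control.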

[16] = molecular target: human RAR-related Orphan Receptor beta (RORb), RORB (gene 6096) (UniProt Q92753); test: ATG_RORb_TRANS: Attagene TRANS-FACTORIAL HepG2 Assay for human RAR-related Orphan Receptor beta (RORb) (AID 2283010; active = hit-call score of the fitted dose curve at least 0.9, where 1 is the maximum)
In short: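 HepG2, transient MRTU transfection (GAL4-UAS reporters, exogenous NR-Gal4 chimeras); 24 h compound exposure; total RNA → RT-PCR → 6-FAM primer extension → HpaI digest → CE fluorescence. Positive direction vs DMSO baseline.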

[17] = molecular target: human RAR-related Orphan Receptor gamma (RORg), RORC (gene 6097) (UniProt P51449); test: ATG_RORg_TRANS: Attagene TRANS-FACTORIAL HepG2 Assay for human RAR-related Orphan Receptor gamma (RORg) (AID 2283011; active = hit-call score of the fitted dose curve at least 0.9, where 1 is the maximum)
In short: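 HepG2 cells transiently transfected with GAL4-UAS reporter units and chimeric RORg-Gal4 construct; after 24 h chemical exposure, reporter mRNA measured by RT-PCR with fluorescent capillary electrophoresis, gain of signal fitted against DMSO.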

[18] = ATG_NRF2_ARE_CIS: Attagene CIS-FACTORIAL HepG2 Assay for human Nuclear Factor Erythroid 2 Related Factor 2 (NFR2) response to Antioxidant Response Elements (ARE) (AID 2282992); settings: HepG2 Attagene ARE/NRF2 reporter, transcription factor activity; actives raise or lower the signal
In short: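 Endogenous transcription factor activity read out as reporter transcript levels (RT-PCR plus capillary electrophoresis, fluorescence) in transiently transfected HepG2 cells. Measured at 24 h after dosing; gain or loss of signal fitted versus DMSO.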

[19] = molecular target: Peroxisome proliferator-activated receptor gamma (Homo sapiens) (UniProt P37231); test: ATG_PPARg_TRANS: Attagene TRANS-FACTORIAL HepG2 Assay for human Peroxisome Proliferator-activated Receptor-gamma (PPARg) (AID 2283007; active = hit-call score of the fitted dose curve at least 0.9, where 1 is the maximum)
In short: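 A TRANS-format multiplexed reporter assay measures activity of an exogenous chimeric NR-Gal4 protein in HepG2 cells. After 24 h of chemical exposure, reporter transcripts are amplified, fluorescently labelled and sized by capillary electrophoresis, with gain of signal scored against DMSO.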

Measured: AC50

Sequence of Peroxisome proliferator-activated receptor gamma (Homo sapiens) (P37231 whole entry, looked up, the tested form may be a part): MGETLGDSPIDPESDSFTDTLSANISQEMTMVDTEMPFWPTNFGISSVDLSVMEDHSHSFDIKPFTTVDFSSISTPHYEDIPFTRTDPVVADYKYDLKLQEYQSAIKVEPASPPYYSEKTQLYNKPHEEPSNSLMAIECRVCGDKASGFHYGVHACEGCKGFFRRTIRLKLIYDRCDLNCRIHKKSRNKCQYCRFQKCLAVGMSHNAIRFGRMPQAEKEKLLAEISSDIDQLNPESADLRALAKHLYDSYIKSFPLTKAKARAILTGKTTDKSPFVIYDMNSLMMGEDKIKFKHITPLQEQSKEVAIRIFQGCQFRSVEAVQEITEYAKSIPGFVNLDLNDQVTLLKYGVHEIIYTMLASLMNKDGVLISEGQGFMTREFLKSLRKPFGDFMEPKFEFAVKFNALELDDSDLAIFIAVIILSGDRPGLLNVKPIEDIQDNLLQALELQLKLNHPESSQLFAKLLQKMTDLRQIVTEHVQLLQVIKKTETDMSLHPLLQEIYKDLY
Sequence of human RAR-related Orphan Receptor gamma (RORg), RORC (gene 6097) (P51449 whole entry, looked up, the tested form may be a part): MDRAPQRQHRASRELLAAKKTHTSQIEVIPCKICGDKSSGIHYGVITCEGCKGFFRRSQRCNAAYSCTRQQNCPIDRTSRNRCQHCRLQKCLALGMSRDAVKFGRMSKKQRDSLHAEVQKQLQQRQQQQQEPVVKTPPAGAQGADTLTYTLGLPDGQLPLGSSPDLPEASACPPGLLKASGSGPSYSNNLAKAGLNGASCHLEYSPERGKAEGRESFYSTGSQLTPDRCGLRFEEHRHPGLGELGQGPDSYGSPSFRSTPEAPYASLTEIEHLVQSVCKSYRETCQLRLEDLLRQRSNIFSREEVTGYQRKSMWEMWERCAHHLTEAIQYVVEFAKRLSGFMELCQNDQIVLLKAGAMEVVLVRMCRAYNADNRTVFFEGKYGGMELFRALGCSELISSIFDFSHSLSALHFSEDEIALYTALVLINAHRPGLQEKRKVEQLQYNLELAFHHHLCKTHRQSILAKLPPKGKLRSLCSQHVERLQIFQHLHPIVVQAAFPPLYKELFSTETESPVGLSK
Sequence of human RAR-related Orphan Receptor beta (RORb), RORB (gene 6096) (Q92753 whole entry, looked up, the tested form may be a part): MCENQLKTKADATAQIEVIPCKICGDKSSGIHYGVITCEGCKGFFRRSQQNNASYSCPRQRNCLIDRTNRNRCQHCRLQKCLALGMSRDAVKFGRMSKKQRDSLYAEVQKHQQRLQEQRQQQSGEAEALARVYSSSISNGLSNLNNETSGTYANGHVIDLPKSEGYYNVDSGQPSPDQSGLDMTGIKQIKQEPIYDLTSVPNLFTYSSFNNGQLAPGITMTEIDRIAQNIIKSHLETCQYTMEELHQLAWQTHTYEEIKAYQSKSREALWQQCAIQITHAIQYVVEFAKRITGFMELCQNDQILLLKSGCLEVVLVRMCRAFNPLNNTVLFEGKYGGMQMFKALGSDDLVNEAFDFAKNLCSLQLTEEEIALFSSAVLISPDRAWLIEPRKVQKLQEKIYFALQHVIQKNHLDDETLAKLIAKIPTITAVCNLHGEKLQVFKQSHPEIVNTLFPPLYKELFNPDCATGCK
Sequence of human Peroxisome Proliferator-activated Receptor alpha (PPARa), PPARA (gene 5465) (Q07869 whole entry, looked up, the tested form may be a part): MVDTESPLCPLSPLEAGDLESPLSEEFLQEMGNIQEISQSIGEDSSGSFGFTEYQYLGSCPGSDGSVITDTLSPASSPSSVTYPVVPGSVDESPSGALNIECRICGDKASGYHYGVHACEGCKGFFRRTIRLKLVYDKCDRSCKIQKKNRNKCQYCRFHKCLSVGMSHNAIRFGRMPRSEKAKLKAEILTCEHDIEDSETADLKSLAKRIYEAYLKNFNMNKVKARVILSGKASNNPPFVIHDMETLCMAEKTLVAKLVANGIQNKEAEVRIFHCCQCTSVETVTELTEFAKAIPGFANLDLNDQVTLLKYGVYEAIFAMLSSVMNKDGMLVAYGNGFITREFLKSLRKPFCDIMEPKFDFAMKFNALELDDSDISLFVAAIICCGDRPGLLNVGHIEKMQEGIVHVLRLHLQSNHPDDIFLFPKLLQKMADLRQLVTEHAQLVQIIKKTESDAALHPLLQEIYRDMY
Sequence of Myc proto-oncogene protein (Homo sapiens) (P01106 whole entry, looked up): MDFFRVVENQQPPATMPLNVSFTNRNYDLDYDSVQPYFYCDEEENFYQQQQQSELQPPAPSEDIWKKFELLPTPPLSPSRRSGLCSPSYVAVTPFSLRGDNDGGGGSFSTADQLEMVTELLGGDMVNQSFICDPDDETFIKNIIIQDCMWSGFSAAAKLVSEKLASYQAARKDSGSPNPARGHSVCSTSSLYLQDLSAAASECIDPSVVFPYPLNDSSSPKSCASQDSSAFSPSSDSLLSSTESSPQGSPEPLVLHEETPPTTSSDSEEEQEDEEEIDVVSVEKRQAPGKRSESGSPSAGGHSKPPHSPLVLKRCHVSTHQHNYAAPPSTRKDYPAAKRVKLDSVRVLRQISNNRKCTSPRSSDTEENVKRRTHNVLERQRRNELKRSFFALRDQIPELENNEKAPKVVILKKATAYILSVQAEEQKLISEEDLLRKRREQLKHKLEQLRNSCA
Sequence of human Peroxisome Proliferator-activated Receptor delta (PPARd), PPARD (gene 5467) (Q03181 whole entry, looked up, the tested form may be a part): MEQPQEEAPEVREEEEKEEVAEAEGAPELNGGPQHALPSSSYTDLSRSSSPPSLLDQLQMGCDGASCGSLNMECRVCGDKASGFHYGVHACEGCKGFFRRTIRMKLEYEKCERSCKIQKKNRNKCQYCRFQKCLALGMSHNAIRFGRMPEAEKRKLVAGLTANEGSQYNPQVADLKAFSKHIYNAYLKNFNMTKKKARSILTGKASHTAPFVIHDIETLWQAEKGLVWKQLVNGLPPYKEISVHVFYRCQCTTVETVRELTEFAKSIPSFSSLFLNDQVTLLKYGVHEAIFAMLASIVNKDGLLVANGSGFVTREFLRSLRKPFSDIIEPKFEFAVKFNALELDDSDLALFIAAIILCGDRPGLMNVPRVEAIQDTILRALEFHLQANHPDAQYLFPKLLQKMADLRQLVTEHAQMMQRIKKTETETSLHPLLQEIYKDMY
Sequence of Cellular tumor antigen p53 (Homo sapiens) (P04637 whole entry, looked up): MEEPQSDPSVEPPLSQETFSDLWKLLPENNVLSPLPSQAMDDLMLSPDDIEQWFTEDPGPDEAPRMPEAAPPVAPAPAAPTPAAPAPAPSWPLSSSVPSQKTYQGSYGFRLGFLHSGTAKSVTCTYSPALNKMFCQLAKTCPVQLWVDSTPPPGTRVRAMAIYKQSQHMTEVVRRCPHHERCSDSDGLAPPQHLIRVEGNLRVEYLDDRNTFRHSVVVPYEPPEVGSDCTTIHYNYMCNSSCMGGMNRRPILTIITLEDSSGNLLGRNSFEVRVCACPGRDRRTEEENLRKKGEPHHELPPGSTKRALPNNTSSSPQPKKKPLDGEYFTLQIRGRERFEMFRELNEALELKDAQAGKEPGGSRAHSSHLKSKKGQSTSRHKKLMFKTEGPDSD
Sequence of human Retinoic Acid Receptor beta (RARb), RARB (gene 5915) (P10826 whole entry, looked up, the tested form may be a part): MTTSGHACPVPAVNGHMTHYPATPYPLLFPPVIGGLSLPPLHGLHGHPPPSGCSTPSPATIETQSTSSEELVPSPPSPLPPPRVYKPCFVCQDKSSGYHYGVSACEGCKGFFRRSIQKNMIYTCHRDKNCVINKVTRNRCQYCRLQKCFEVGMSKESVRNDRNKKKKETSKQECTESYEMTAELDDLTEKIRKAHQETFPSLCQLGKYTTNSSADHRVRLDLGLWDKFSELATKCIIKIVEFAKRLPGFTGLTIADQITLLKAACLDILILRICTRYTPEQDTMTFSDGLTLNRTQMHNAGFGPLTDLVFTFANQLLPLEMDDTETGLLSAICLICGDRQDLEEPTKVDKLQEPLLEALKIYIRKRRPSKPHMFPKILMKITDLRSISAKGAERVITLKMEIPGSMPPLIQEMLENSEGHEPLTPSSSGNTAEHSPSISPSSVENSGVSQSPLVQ
Sequence of Nuclear receptor subfamily 1 group I member 2 (Homo sapiens) (O75469 whole entry, looked up, the tested form may be a part): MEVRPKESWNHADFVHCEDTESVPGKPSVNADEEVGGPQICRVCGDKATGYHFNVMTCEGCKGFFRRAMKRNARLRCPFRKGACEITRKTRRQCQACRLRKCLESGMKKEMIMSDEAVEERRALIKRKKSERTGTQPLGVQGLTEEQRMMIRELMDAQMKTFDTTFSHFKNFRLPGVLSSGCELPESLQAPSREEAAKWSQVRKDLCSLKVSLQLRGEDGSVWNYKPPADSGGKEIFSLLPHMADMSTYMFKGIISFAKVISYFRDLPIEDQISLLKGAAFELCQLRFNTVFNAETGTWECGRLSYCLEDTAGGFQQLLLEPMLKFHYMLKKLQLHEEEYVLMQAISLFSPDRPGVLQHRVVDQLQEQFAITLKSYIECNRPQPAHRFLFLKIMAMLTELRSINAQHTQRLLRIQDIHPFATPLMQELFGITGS
Sequence of human Retinoic Acid Receptor gamma (RARg), RARG (gene 5916) (P13631 whole entry, looked up, the tested form may be a part): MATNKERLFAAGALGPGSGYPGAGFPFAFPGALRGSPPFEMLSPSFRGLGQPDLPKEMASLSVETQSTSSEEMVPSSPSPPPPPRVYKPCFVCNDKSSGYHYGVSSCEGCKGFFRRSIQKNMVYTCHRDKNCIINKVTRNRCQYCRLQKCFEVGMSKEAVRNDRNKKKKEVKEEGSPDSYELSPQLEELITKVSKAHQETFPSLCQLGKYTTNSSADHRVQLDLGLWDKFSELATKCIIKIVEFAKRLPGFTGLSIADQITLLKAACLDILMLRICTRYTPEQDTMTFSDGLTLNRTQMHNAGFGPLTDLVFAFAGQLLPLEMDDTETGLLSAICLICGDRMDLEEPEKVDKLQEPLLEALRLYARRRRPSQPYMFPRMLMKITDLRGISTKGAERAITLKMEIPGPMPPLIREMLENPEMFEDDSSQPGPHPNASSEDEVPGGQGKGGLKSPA

O=C1Cc2ccccc2N1c1c(Cl)cccc1Cl
inactive: [1] | [2] | [3] | [9]
active: [18] 23.2 µM | [14] 0.517 µM

Cc1ccc(N=Nc2c(O)ccc3ccccc23)c(C)c1
active: [7] 3.39 µM | [13] 15 µM | [19] 6.99 µM | [14] 3.36 µM
not listed: [12] | [17] | [18]
inactive: all other assays above

CC[N+](CC)(CC)Cc1ccccc1
not listed: [3] | [8] | [19]
inactive: all other assays above

CCCCCc1ccc(O)cc1
active: [5] 13.8 µM | [6] 23.7 µM | [7] 14.5 µM | [10] 15.9 µM | [13] 10.5 µM | [19] 41.4 µM | [14] 20.7 µM
not listed: [12] | [15] | [18]
inactive: all other assays above

O=C(O)CCC(F)(F)C(F)(F)C(F)(F)C(F)(F)C(F)(F)C(F)(F)F
not listed: [11] | [12] | [15] | [18] | [19]
inactive: all other assays above

Cc1cc(C(=C2C=CC(=Nc3ccc(S(=O)(=O)O)cc3)C=C2)c2ccc(Nc3ccc(S(=O)(=O)O)cc3)cc2)cc(S(=O)(=O)O)c1N
inactive: [1] | [2] | [3] | [4] | [8] | [9] | [19] | [14] | [16] | [17]
